Measurements as given in PubChem BioAssay AID1159580 (chemical genetic matrix, 2015).
The campaign covered roughly 5,500 compounds. About 2,000 (36%) were called active. Inconclusive results (about 18%) are left out. Cut-off read from the data, not from the text of the source: active = normalized growth mostly below about 0.91 (no sharp cut-off); inconclusive = no clear call, values can overlap the other calls; inactive = mostly above about 0.92. Some of the results follow.

Assay: chemical genetic growth profiling, strain panel (AID 1159580);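 note: tested at 20 µM; growth read once vehicle control cultures reached saturation at 30 °C; 1 = growth at the plate median or of vehicle wells; lower values mean less growth of the strain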
Conditions: growth OD

Measured: normalized growth

CCN(CCO)CCCC(C)Nc1ccnc2cc(Cl)ccc12 (configuration not stated)
inactive: S. cerevisiae deletion strains, locus YJR075W, strain HOC1, stronger effect = lower value 1.01 | S. cerevisiae deletion strains, locus YKL009W, strain mrt4, stronger effect = lower value 1.03 | S. cerevisiae deletion strains, locus YKL068W, stronger effect = lower value 0.998 | S. cerevisiae deletion strains, locus YKL085W, strain MDH1 (second series), stronger effect = lower value 1 | S. cerevisiae deletion strains, locus YKL085W, strain MDH1, stronger effect = lower value 1 | S. cerevisiae deletion strains, locus YKL160W, strain elf1, stronger effect = lower value 0.995 | S. cerevisiae deletion strains, locus YKL190W, strain CNB1, stronger effect = lower value 1.02 | S. cerevisiae deletion strains, locus YKR001C, strain vps1, stronger effect = lower value 1.03 | S. cerevisiae deletion strains, locus YKR026C, strain gcn3, stronger effect = lower value 1 | S. cerevisiae deletion strains, locus YKR091W, strain srl3, stronger effect = lower value 1 | S. cerevisiae deletion strains, locus YLL001W, strain dnm1, stronger effect = lower value 0.988 | S. cerevisiae deletion strains, locus YLL026W, stronger effect = lower value 1.01 | S. cerevisiae deletion strains, locus YLL041C, strain sdh2, stronger effect = lower value 1.01 | S. cerevisiae deletion strains, locus YLR027C, strain aat2, stronger effect = lower value 1 | S. cerevisiae deletion strains, locus YLR039C, strain RIC1, stronger effect = lower value 1.04 | S. cerevisiae deletion strains, locus YLR058C, strain SHM2, stronger effect = lower value 1.01 | S. cerevisiae deletion strains, locus YLR102C, strain apc9, stronger effect = lower value 1.01 | S. cerevisiae deletion strains, locus YLR113W, strain HOG1, stronger effect = lower value 1.03 | S. cerevisiae deletion strains, locus YLR221C, strain rsa3, stronger effect = lower value 0.996 | S. cerevisiae deletion strains, locus YLR258W, strain gsy2, stronger effect = lower value 0.999 | S. cerevisiae deletion strains, locus YLR262C, strain YPT6 (second series), stronger effect = lower value 0.989 | S. cerevisiae deletion strains, locus YLR262C, strain YPT6, stronger effect = lower value 1.06 | S. cerevisiae deletion strains, locus YLR268W, strain sec22, stronger effect = lower value 1.02 | S. cerevisiae deletion strains, locus YLR320W, strain mms22, stronger effect = lower value 0.997 | S. cerevisiae deletion strains, locus YLR330W, strain CHS5, stronger effect = lower value 1.01 | S. cerevisiae deletion strains, locus YLR342W, strain FKS1 (second series), stronger effect = lower value 1.02 | S. cerevisiae deletion strains, locus YLR342W, strain FKS1, stronger effect = lower value 0.997 | S. cerevisiae deletion strains, locus YLR357W, strain rsc2, stronger effect = lower value 1.02 | S. cerevisiae deletion strains, locus YLR370C, strain arc18, stronger effect = lower value 1 | S. cerevisiae deletion strains, locus YLR371W, strain rom2, stronger effect = lower value 1 | S. cerevisiae deletion strains, locus YLR384C, strain iki3, stronger effect = lower value 1 | S. cerevisiae deletion strains, locus YLR418C, strain cdc73, stronger effect = lower value 1.04 | S. cerevisiae deletion strains, locus YML016C, strain PPZ1, stronger effect = lower value 1 | S. cerevisiae deletion strains, locus YML032C, strain rad52, stronger effect = lower value 1.05 | S. cerevisiae deletion strains, locus YML120C, strain ndi1, stronger effect = lower value 0.999 | S. cerevisiae deletion strains, locus YML124C, strain tub3, stronger effect = lower value 1.01 | S. cerevisiae deletion strains, locus YMR058W, strain fet3, stronger effect = lower value 1 | S. cerevisiae deletion strains, locus YMR078C, strain ctf18, stronger effect = lower value 1.03 | S. cerevisiae deletion strains, locus YMR125W, strain sto1, stronger effect = lower value 1 | S. cerevisiae deletion strains, locus YMR129W, stronger effect = lower value 1 | S. cerevisiae deletion strains, locus YMR205C, strain PFK2, stronger effect = lower value 0.986 | S. cerevisiae deletion strains, locus YMR223W, strain ubp8, stronger effect = lower value 1.02 | S. cerevisiae deletion strains, locus YMR231W, strain pep5, stronger effect = lower value 0.987 | S. cerevisiae deletion strains, locus YMR263W, strain SAP30, stronger effect = lower value 1.01 | S. cerevisiae deletion strains, locus YMR307W, strain GAS1, stronger effect = lower value 1.11 | S. cerevisiae deletion strains, locus YNL067W, strain RPL9B, stronger effect = lower value 1.01 | S. cerevisiae deletion strains, locus YNL071W, strain lat1, stronger effect = lower value 1 | S. cerevisiae deletion strains, locus YNL128W, strain TEP1, stronger effect = lower value 1.02 | S. cerevisiae deletion strains, locus YNL153C, strain GIM3, stronger effect = lower value 1 | S. cerevisiae deletion strains, locus YNL183C, strain NPR1, stronger effect = lower value 0.952 | S. cerevisiae deletion strains, locus YNL209W, strain ssb2, stronger effect = lower value 1 | S. cerevisiae deletion strains, locus YNL233W, strain BNI4, stronger effect = lower value 1.01 | S. cerevisiae deletion strains, locus YNL248C, strain rpa49, stronger effect = lower value 1 | S. cerevisiae deletion strains, locus YNL250W, strain rad50, stronger effect = lower value 1.03 | S. cerevisiae deletion strains, locus YNL271C, strain bni1, stronger effect = lower value 1.01 | S. cerevisiae deletion strains, locus YNL298W, strain CLA4, stronger effect = lower value 1.02 | S. cerevisiae deletion strains, locus YNL307C, strain MCK1, stronger effect = lower value 1.01 | S. cerevisiae deletion strains, locus YNL322C, strain KRE1 (second series), stronger effect = lower value 1 | S. cerevisiae deletion strains, locus YNL322C, strain KRE1, stronger effect = lower value 1.01 | S. cerevisiae deletion strains, locus YNR049C, strain mso1, stronger effect = lower value 0.999 | S. cerevisiae deletion strains, locus YNR052C, strain pop2, stronger effect = lower value 1.02 | S. cerevisiae deletion strains, locus YOL006C, strain TOP1, stronger effect = lower value 1.01 | S. cerevisiae deletion strains, locus YOL012C, strain htz1 0.994 | S. cerevisiae deletion strains, locus YOL147C, strain pex11, stronger effect = lower value 1.02 | S. cerevisiae deletion strains, locus YOR001W, strain rrp6, stronger effect = lower value 1 | S. cerevisiae deletion strains, locus YOR061W, strain CKA2, stronger effect = lower value 1.01 | S. cerevisiae deletion strains, locus YOR069W, strain VPS5, stronger effect = lower value 1.01 | S. cerevisiae deletion strains, locus YOR070C, strain gyp1, stronger effect = lower value 0.995 | S. cerevisiae deletion strains, locus YOR080W, strain dia2, stronger effect = lower value 0.997 | S. cerevisiae deletion strains, locus YOR083W, strain WHI5, stronger effect = lower value 0.996 | S. cerevisiae deletion strains, locus YOR106W, strain vam3, stronger effect = lower value 1.01 | S. cerevisiae deletion strains, locus YOR136W, strain idh2, stronger effect = lower value 1.03 | S. cerevisiae deletion strains, locus YOR144C, strain elg1, stronger effect = lower value 1.02 | S. cerevisiae deletion strains, locus YOR184W, strain ser1, stronger effect = lower value 1.03 | S. cerevisiae deletion strains, locus YOR231W, strain MKK1, stronger effect = lower value 1.02 | S. cerevisiae deletion strains, locus YOR265W, strain rbl2, stronger effect = lower value 1.04 | S. cerevisiae deletion strains, locus YOR270C, strain vph1, stronger effect = lower value 1.03 | S. cerevisiae deletion strains, locus YOR290C, strain snf2, stronger effect = lower value 1.03 | S. cerevisiae deletion strains, locus YOR316C, strain cot1, stronger effect = lower value 1.01 | S. cerevisiae deletion strains, locus YPL051W, strain arl3, stronger effect = lower value 0.995 | S. cerevisiae deletion strains, locus YPL055C, strain LGE1, stronger effect = lower value 1.04 | S. cerevisiae deletion strains, locus YPL078C, strain atp4, stronger effect = lower value 1.01 | S. cerevisiae deletion strains, locus YPL106C, strain sse1, stronger effect = lower value 0.991 | S. cerevisiae deletion strains, locus YPL240C, strain hsp82, stronger effect = lower value 1 | S. cerevisiae deletion strains, locus YPL241C, strain CIN2, stronger effect = lower value 1.01 | S. cerevisiae deletion strains, locus YPL256C, strain CLN2, stronger effect = lower value 0.966 | S. cerevisiae deletion strains, locus YPR119W, strain clb2, stronger effect = lower value 1.01 | S. cerevisiae deletion strains, locus YPR141C, strain kar3, stronger effect = lower value 1.02 | S. cerevisiae deletion strains, locus YPR163C, strain tif3, stronger effect = lower value 1.01 | S. cerevisiae deletion strains, locus YPR167C, strain met16, stronger effect = lower value 1.01 | S. cerevisiae deletion strains, strain wtn01, stronger effect = lower value 1.01 | S. cerevisiae strains, strain wild type, stronger effect = lower value 1.02
